The full data set covers some 8,800 targets. This sample favours those with a hit. About 0.5% of all pairs of compound and target were hits.
What was measured:
Test in all cases: log2 fold change, soluble protein after heating vs DMSO (PISA); higher = thermal stabilisation; K562 lysate, 10 uM; active = over 0.2 and 3.5 SD of the protein, either way, in both replicates (recomputed)
[1] = compound: CS(=O)(=O)CCNCc1ccc(-c2ccc3ncnc(Nc4ccc(OCc5cccc(F)c5)c(Cl)c4)c3c2)o1 [lapatinib]
How it was run: (§1)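 To prepare the extract, K562 pellets were dounce-homogenised in PBS pH 7.4 with 1 mM MgCl2, giving crude material at 1 mg/mL protein. This was treated with 10 μM compound for 30 min, then heated in aliquots for 3 min over 48°C-58°C before pooling and addition of NP-40 to 0.5% at 4°C. Centrifugation at 21,000xg for 90 min left soluble protein in the supernatant, which TMTpro 16plex LC-MS/MS quantified with equalised channel sums. Results are log-two fold changes in thermal stability compared with solvent controls, from duplicates.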

[2] = compound: CS(=O)(=O)N1CCN(Cc2cc3nc(-c4cccc5[nH]ncc45)nc(N4CCOCC4)c3s2)CC1 [pictilisib]
How it was run: as §1

[3] = compound: C[C@@H](Oc1cc(-c2cnn(C3CCNCC3)c2)cnc1N)c1c(Cl)ccc(F)c1Cl [crizotinib]
How it was run: as §1

[4] = compound: C[C@H](C1=CC=C(C=C1)C(=O)NC2=C3C=CNC3=NC=C2)N
How it was run: as §1

[5] = compound: C[C@H](Nc1ncnc2nc[nH]c12)c1cc2cccc(Cl)c2c(=O)n1-c1ccccc1 [duvelisib]
How it was run: as §1

[6] = compound: Cc1cc(Nc2cc(CN3CCOCC3)c3nc(C)c(Cc4ccc(Cl)cc4F)n3n2)n[nH]1 [gandotinib]
How it was run: as §1

[7] = compound: Cc1cc(Nc2cc(N3CCN(C)CC3)nc(Sc3ccc(NC(=O)C4CC4)cc3)n2)n[nH]1 [tozasertib]
How it was run: as §1

[8] = compound: Cc1ccc(-n2nc(C(C)(C)C)cc2NC(=O)Nc2ccc(OCCN3CCOCC3)c3ccccc23)cc1 [doramapimod]
How it was run: as §1

[9] = compound: Cc1ccc(NC(=O)c2ccc(CN3CC[C@H](N(C)C)C3)c(C(F)(F)F)c2)cc1Nc1nccc(-c2cncnc2)n1 [bafetinib]
How it was run: as §1

[10] = compound: Cc1cccc(CC(=O)N2CCc3c2ccc(-c2cn(C)c4ncnc(N)c24)c3F)n1
How it was run: as §1

UniProt O75367, sequence (O75367 whole entry, looked up): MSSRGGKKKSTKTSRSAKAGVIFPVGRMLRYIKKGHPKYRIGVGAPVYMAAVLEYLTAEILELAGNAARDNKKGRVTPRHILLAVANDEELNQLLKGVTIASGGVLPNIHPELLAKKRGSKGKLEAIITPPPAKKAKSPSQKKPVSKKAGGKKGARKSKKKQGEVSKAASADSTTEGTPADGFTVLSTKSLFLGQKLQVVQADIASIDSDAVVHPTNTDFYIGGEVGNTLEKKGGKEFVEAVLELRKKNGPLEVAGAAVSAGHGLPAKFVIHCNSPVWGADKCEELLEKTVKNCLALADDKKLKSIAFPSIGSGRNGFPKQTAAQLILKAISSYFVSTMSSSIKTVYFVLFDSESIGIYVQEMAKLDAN
UniProt Q07666, sequence (Q07666 whole entry, looked up): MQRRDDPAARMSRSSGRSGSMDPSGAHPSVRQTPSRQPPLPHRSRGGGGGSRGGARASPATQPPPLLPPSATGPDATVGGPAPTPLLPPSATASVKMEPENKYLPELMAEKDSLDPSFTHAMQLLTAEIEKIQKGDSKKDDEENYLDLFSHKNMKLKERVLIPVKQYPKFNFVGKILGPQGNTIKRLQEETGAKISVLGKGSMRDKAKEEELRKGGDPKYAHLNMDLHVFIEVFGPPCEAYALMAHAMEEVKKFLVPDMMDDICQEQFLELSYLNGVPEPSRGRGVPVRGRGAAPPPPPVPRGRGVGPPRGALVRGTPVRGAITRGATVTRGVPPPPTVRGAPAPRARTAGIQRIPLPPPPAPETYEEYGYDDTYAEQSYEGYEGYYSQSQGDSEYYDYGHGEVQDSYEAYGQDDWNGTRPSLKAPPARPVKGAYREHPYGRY
UniProt Q7Z4H7, sequence (Q7Z4H7 whole entry, looked up): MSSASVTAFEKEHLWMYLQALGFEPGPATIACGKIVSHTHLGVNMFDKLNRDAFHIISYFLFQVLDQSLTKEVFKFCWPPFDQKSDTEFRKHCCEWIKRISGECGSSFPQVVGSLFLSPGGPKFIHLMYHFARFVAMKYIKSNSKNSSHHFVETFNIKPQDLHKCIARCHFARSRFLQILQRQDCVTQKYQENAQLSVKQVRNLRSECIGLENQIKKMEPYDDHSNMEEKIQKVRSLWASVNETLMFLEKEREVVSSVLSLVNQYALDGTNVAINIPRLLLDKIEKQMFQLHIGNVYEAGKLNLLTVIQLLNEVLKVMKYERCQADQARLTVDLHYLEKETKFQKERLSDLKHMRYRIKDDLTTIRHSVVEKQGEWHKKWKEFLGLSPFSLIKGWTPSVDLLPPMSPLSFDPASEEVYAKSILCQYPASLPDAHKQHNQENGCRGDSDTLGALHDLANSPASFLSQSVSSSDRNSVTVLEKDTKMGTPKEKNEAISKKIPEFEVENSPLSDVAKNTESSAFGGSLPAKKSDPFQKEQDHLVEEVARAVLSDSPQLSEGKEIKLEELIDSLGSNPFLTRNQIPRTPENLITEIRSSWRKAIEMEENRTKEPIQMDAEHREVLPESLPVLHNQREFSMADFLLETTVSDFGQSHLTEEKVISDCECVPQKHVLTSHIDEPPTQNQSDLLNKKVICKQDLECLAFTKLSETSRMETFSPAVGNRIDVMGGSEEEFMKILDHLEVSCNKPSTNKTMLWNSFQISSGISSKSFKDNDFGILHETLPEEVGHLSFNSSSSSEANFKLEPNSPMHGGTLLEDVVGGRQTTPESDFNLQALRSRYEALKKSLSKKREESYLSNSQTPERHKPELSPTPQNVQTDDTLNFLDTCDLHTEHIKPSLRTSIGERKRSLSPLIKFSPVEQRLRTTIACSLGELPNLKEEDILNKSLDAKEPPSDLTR
UniProt P51617, sequence (P51617 whole entry, looked up): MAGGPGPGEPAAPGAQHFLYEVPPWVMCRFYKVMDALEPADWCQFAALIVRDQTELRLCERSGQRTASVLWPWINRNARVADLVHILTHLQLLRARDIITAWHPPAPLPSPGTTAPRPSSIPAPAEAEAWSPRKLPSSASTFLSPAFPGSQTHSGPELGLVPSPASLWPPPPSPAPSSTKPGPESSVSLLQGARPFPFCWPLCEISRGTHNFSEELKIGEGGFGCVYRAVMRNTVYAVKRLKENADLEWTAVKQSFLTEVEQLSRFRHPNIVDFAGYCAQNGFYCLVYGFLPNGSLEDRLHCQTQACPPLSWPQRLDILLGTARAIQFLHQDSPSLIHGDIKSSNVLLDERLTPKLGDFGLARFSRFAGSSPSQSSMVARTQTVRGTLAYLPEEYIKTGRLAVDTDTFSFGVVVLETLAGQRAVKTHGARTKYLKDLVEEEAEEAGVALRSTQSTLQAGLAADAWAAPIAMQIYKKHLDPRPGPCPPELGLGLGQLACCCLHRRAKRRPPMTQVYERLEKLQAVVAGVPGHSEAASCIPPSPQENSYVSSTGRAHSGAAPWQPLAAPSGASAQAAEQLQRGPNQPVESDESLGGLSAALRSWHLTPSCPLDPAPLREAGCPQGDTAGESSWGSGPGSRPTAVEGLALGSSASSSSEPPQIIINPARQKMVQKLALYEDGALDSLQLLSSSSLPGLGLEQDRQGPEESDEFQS

Target | log2 fold change [1] | log2 fold change [2] | log2 fold change [3] | log2 fold change [4] | log2 fold change [5] | log2 fold change [6] | log2 fold change [7] | log2 fold change [8] | log2 fold change [9] | log2 fold change [10]
KHDRBS1 (UniProt Q07666) | -0.035 (inactive) | 0.024 (inactive) | 0.025 (inactive) | 0.046 (inactive) | 0.005 (inactive) | -0.08 (inactive) | 0.008 (inactive) | -0.017 (inactive) | 0.039 (inactive) | -0.031 (inactive)
HSPA8 (UniProt E9PK54) | -0.067 (inactive) | -0.013 (inactive) | 0.051 (inactive) | -0.025 (inactive) | 0.004 (inactive) | 0.058 (inactive) | 0.067 (inactive) | 0.011 (inactive) | 0.026 (inactive) | 0.046 (inactive)
IRAK1 (UniProt P51617) | 0.023 (inactive) | -0.008 (inactive) | 0.799 (active) | -0.111 (inactive) | -0.169 (inactive) | 0.26 (inactive) | -0.116 (inactive) | 0.172 (inactive) | -0.036 (inactive) | 0.168 (inactive)
H2AFY (UniProt O75367) | -0.021 (inactive) | 0.036 (inactive) | 0.051 (inactive) | -0.135 (inactive) | 0.01 (inactive) | 0.084 (inactive) | -0.108 (inactive) | -0.138 (inactive) | -0.011 (inactive) | 0.049 (inactive)
HAUS6 (UniProt Q7Z4H7) | 0.001 (inactive) | -0.028 (inactive) | -0.029 (inactive) | -0.054 (inactive) | 0.006 (inactive) | -0.041 (inactive) | 0.046 (inactive) | -0.009 (inactive) | 0.051 (inactive) | 0.104 (inactive)
